In PubChem BioAssay AID1159580 (chemical genetic matrix, 2015):
The campaign covered roughly 5,500 compounds. About 2,000 (36%) were called active. About 18% were inconclusive and are not listed. No stated cut-off is given here; in the data, active means normalized growth mostly below about 0.91 (no sharp cut-off); inconclusive means no clear call, values can overlap the other calls; inactive means mostly above about 0.92. The list shows a part of the results.

Experiment: chemical genetic growth profiling, strain panel (AID 1159580);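 further: tested at 20 µM; growth read once vehicle control cultures reached saturation at 30 °C; 1 = growth at the plate median or of vehicle wells; lower values mean less growth of the strain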
Conditions: S. cerevisiae deletion strains, growth OD
[1] = locus YAL013W, strain DEP1, hits give low values
[2] = locus YBR229C, strain ROT2, hits give low values
[3] = locus YDL101C, strain DUN1, hits give low values
[4] = locus YDR150W, strain NUM1, hits give low values
[5] = locus YEL061C, strain CIN8, hits give low values
[6] = locus YGR078C, strain PAC10, hits give low values
[7] = locus YHR030C, strain SLT2, hits give low values
[8] = locus YHR087W, strain rtc3, hits give low values
[9] = locus YJL187C, strain SWE1, hits give low values
[10] = locus YJR043C, strain POL32, hits give low values
[11] = locus YJR075W, strain HOC1, hits give low values
[12] = locus YLR039C, strain RIC1, hits give low values
[13] = locus YLR058C, strain SHM2 (second series), hits give low values
[14] = locus YLR085C, strain ARP6, hits give low values
[15] = locus YLR262C, strain YPT6, hits give low values
[16] = locus YML094W, strain GIM5, hits give low values
[17] = locus YMR219W, strain ESC1, hits give low values
[18] = locus YMR263W, strain SAP30, hits give low values
[19] = locus YNL153C, strain GIM3, hits give low values
[20] = locus YNL298W, strain CLA4 (second series), hits give low values
[21] = locus YNL322C, strain KRE1, hits give low values
[22] = locus YNR030W, strain Alg12, hits give low values
[23] = locus YOL006C, strain TOP1, hits give low values
[24] = locus YPL055C, strain LGE1, hits give low values
[25] = locus YPL241C, strain CIN2, hits give low values
[26] = locus YPR135W, strain CTF4, hits give low values
[27] = locus YMR307W, strain GAS1, hits give low values

Measured: normalized growth

CN(C)C=Nc1nnc(Sc2nc3cc(Cl)ccc3s2)s1
inactive: [1] 0.939 | [2] 0.958 | [3] 0.977 | [4] 0.968 | [5] 0.93 | [6] 0.983 | [8] 0.914 | [9] 0.938 | [10] 0.966 | [11] 0.974 | [13] 0.969 | [15] 0.826 | [16] 0.909 | [18] 0.957 | [19] 0.962 | [20] 0.887 | [21] 0.987 | [22] 0.93 | [26] 0.698
active: [7] 0.631 | [12] 0.757 | [14] 0.707 | [17] 0.932 | [23] 0.71 | [24] 0.796 | [25] 0.848

CN(C)C=Nc1nnc(SCc2ccc(C(=O)Oc3ccc(F)cc3F)cc2)s1
inactive: [1] 0.989 | [2] 1.05 | [3] 1.02 | [4] 0.939 | [5] 1.01 | [6] 1.01 | locus YGR229C, strain SMI1, hits give low values 1.01 | [7] 0.931 | [8] 1.02 | [9] 1.01 | [10] 0.949 | [11] 1.03 | [12] 1.08 | [13] 1.01 | [14] 0.919 | [15] 1.04 | [16] 0.973 | [17] 1.01 | [18] 0.924 | [27] 0.915 | [19] 1.02 | [20] 1 | [21] 1.03 | [22] 0.989 | [23] 1.07 | [24] 0.855 | [25] 0.996 | [26] 0.926

CN(C)C=Nc1nnc(Sc2nc3c(Cl)cc(Cl)cc3s2)s1
inactive: locus YAR019C, strain CDC15, hits give low values 0.959 | locus YBL105C, strain PKC1, hits give low values 0.969 | locus YBR135W, strain CKS1, hits give low values 0.973 | locus YBR136W, strain MEC1, hits give low values 0.968 | locus YBR160W, strain CDC28, hits give low values 0.977 | locus YDL017W, strain CDC7, hits give low values 0.976 | locus YDL028C, strain MPS1, hits give low values 0.975 | [3] 0.972 | locus YDL108W, strain KIN28, hits give low values 0.976 | locus YDL132W, strain cdc53, hits give low values 0.964 | locus YDL214C, strain PRR2, hits give low values 0.97 | locus YDR052C, strain DBF4, hits give low values 0.972 | locus YDR054C, strain cdc34, hits give low values 0.954 | locus YDR226W, strain ADK1, hits give low values 0.961 | locus YDR477W, strain SNF1, hits give low values 0.944 | locus YER123W, strain YCK3, hits give low values 0.953 | locus YER133W, strain GLC7, hits give low values 0.925 | locus YFL009W, strain cdc4, hits give low values 0.963 | locus YFL029C, strain CAK1, hits give low values 0.959 | locus YFR003C, strain YPI1, hits give low values 0.973 | locus YFR019W, strain FAB1, hits give low values 0.975 | locus YFR028C, strain CDC14, hits give low values 0.969 | locus YGR040W, strain KSS1, hits give low values 0.943 | locus YGR052W, strain FMP48, hits give low values 1 | locus YGR092W, strain DBF2, hits give low values 0.929 | [7] 1.11 | locus YHR079C, strain IRE1, hits give low values 0.946 | locus YHR082C, strain KSP1, hits give low values 1.07 | locus YHR205W, strain SCH9, hits give low values 1.01 | locus YIL147C, strain SLN1, hits give low values 0.964 | locus YJL095W, strain BCK1, hits give low values 0.937 | locus YJL128C, strain PBS2, hits give low values 0.944 | locus YJL157C, strain FAR1, hits give low values 0.941 | locus YJR016C, strain ILV3, hits give low values 0.967 | locus YJR066W, strain TOR1 (second series), hits give low values 0.924 | locus YJR066W, strain TOR1, hits give low values 1.01 | locus YKL048C, strain ELM1, hits give low values 1.01 | locus YKL067W, strain YNK1, hits give low values 0.958 | locus YKL101W, strain HSL1, hits give low values 1.01 | locus YKL193C, strain SDS22, hits give low values 0.968 | locus YKL203C, strain TOR2, hits give low values 0.96 | locus YLR113W, strain HOG1, hits give low values 0.964 | locus YLR133W, strain CKI1, hits give low values 0.968 | locus YLR403W, strain SFP1, hits give low values 0.924 | locus YML070W, strain DAK1, hits give low values 0.98 | locus YMR001C, strain CDC5, hits give low values 0.969 | locus YMR205C, strain PFK2 (second series), hits give low values 0.99 | locus YMR277W, strain FCP1, hits give low values 0.962 | locus YNL006W, strain LST8, hits give low values 0.969 | locus YNL020C, strain ARK1, hits give low values 0.966 | locus YNL161W, strain CBK1, hits give low values 0.967 | locus YNL183C, strain NPR1, hits give low values 0.995 | locus YNL207W, strain RIO2, hits give low values 0.959 | locus YNL222W, strain SSU72, hits give low values 0.97 | locus YNL307C, strain MCK1 (second series), hits give low values 0.979 | locus YOL078W, strain AVO1, hits give low values 0.973 | locus YOL136C, strain PFK27, hits give low values 0.984 | locus YOR061W, strain CKA2, hits give low values 0.944 | locus YOR119C, strain RIO1, hits give low values 1 | locus YOR231W, strain MKK1, hits give low values 0.954 | locus YOR329C, strain SCD5, hits give low values 0.968 | locus YPL031C, strain PHO85, hits give low values 0.9 | locus YPL153C, strain RAD53, hits give low values 0.913 | locus YPL204W, strain HRR25, hits give low values 0.903 | locus YPL209C, strain IPL1, hits give low values 0.975 | locus YPL256C, strain CLN2, hits give low values 1.1 | locus YPR025C, strain CCL1, hits give low values 0.971 | locus YPR106W, strain ISR1, hits give low values 0.98 | locus YPR111W, strain DBF20, hits give low values 0.957 | strain NNK1, hits give low values 0.974 | strain TSCII, hits give low values 0.957

C[C@H](O)C(=O)C1=Nc2c(nc(N)[nH]c2=O)NC1
inactive: [1] 0.952 | locus YAL040C, strain CLN3, hits give low values 0.966 | locus YCL061C, strain MRC1 (second series), hits give low values 0.983 | locus YDR363W, strain ESC2, hits give low values 0.952 | locus YER002W, strain NOP16, hits give low values 1.04 | [6] 0.998 | [11] 0.98 | [18] 0.983 | [27] 0.983 | locus YNL175C, strain NOP13, hits give low values 1.01 | locus YNL197C, strain WHI3, hits give low values 1.01 | locus YNL224C, strain SQS1, hits give low values 0.997 | [21] 0.955 | locus YOR083W, strain WHI5 (second series), hits give low values 0.996 | [24] 0.971
